target: LAMB4; test: pooled miR-30 sensor sort-seq; sequence = guide strand; settings: shRNA
Further: reference of the scale not given here.

Sequence	sensor-assay potency score (higher = more potent)
TTTGTTAGTCCTGTAGTGCTTG	0.084
TTCACTTATACTTTCGATCTGA	0.249
TTTAGCTGCATGATTTGTCTTC	-0.0764
TAGTCCTGTAGTGCTTGTCTTA	-1.22
TTGCTCTTTCTATTGTATCTTT	-0.796
TTGACTTTTAAGAATTTCCCAG	-0.128

target: LAMC1; test: as above; settings: shRNA

Sequence	sensor-assay potency score (higher = more potent)
TTTGCAATTACACACCAGCTTA	-0.786
TTCATCAGTACACAAGGCCTGC	-0.475
TTCCTTTAGTCTATCCTCGAAG	-0.66
TTCTTTTGGACAGCGCTCGCGA	-0.297
TTCGCTTGTTCATACTTCCTAT	0.107
TTCAATATTACATTCATCTATG	-0.485
TCGTTCTTCATACACTCGCTTG	-1.26
TATGAGACTCTCTAATTCCTGG	-0.463
TAGGACTTGAGAACTTTGGGAT	0.474
TACATTTACATCTGCCACCTAC	-0.06
TTGTCTTTGCAAACACATCTTC	-0.117
TTGACTTCAAGTTCCTTCCCTC	0.467

target: LANCL2; test: as above; settings: shRNA

Sequence	sensor-assay potency score (higher = more potent)
AATCACATCGCTACACTCCATG	-1.26
TTAACATATAGTAAATTCCAGC	-0.758
TTTAATTTTGGTCTGGATCCGT	0.159
TATGAAATTATGAATGATCTTC	0.142
TAATAGCTGACTCACACACGGT	-0.857
TTTTGTGACACATTCCTGGGAC	0.967
TTTCTGTCAAGGTTTCTTGGTC	-0.185
AAGTTTTGTGACACATTCCTGG	0.068
AATAATAGCATTGACTACCTCT	0.441
TTTCTTGGTCCACTTTTGCTGC	-1.18
TTTCAAGTACTTCTCCTCCTTA	-0.0935
TGATTCTTGGCAGACAACCGAT	-0.954

target: LARP1B; test: as above; settings: shRNA

Sequence	sensor-assay potency score (higher = more potent)
TAGACTGTGTCTTAGATTGAGA	-0.454
TGATCTTACAACATCTAAGTGG	-0.00509
TTTCTTGACTCTCTGATCTTAC	-0.67
TAGGATCTTGTAACCTAGGTGT	0.016
TTTATTGAAGTGATCTCTGAGG	-0.332
TAGTAATACATCATACTGGTAT	-0.0186
TTCTACTTCTGTGCTATCCTTC	0.509
TTCTTCTGAAGAACATAGCTGA	0.273
TTTACTAATGAGATTTAGCTTC	-0.374
TGAAACATCAAATAACTTCTGA	0.226

From the OligoGym collection
